Hits are enriched below; roughly 8.6% of the tested compounds scored in any of these assays.
LASV entry inh: Lassa virus entry inhibition. Lassa virus pseudotyped entry inhibition, cell-based qHTS. AID 720533. 4.1% of 18,000 active. Potency, µM (doses to about 49.2 µM), for inactives: at the top dose activity change, negative = inhibition, usual class: inhibitors
MARV entry inh: inhibitors of Marburg virus binding or entry into cells. 6.5% of 18,000 active. Marburg virus pseudotype entry/binding inhibition, cell-based. Potency, µM (series often up to 49.2 µM), inactives show at the top dose activity change, negative = inhibition, most hits filed as inhibitors
* hit, by the source's call; ? = inconclusive; nt = not tested or not shown; ! = not confirmed by another sample; [ ] = dose if it differs, or a comment. Calls follow the shape of the full dose curve; tested in HEK293 cells. % is scaled to controls: 0 for no effect and ±100 for the full control effect; potency is read from the fitted curve at half-maximal effect.

SMILES	LASV entry inh	MARV entry inh
CN1[C@@H]2CC[C@H]1CC(O[C@@H](c1ccccc1)c1ccc(Cl)cc1)C2 (some centres undefined)	10µM*	4.47µM*
COc1cc(=O)n2c(c1C(=O)N(C)Cc1nonc1C)CCN(Cc1cc(F)ccc1F)CC2	-27.2%	-8.2%
C#C[C@]1(O)CC[C@H]2[C@@H]3CCC4=CC(=O)CC[C@@H]4[C@H]3C(=C)C[C@@]21CC	-20.3%	7.9%
CC1CC[C@@]2(OC1)OC1CC3C4CC[C@@H]5CC(O)CC[C@@]5(C)C4CC[C@]3(C)C1C2C (some centres undefined)	-2.2%	17.4%
COc1ccc(O)c(C(C)(C)C)c1	-9.1%	?
O=C(O)C1=CC(=C(c2ccc(O)c(C(=O)O)c2)c2ccc(O)c(C(=O)O)c2)C=CC1=O	2.6%	0.445µM*
CC(CCN1CCc2nc(-c3ccccc3)c(-c3ccccc3)cc2C1)=NO[C@H](C)CN1CCCCc2nc(C)c(C)cc21	7.4%[8.59 µM]	24.9%[8.59 µM]
Cn1ccc2c(C=Cc3ccc(F)cc3)cc3c(c21)C1CCC3C1 (centres undefined)	-4.1%	-21.4%
CCOC(=O)N1CCC(=C2c3ccc(Cl)cc3CCc3cccnc32)CC1	31.6µM*!	-17.2%
C[C@H]1CCC[C@H](O)CCCCCc2cc(O)cc(O)c2C(=O)O1	-25.7%	13.7%
C=CCOC(=O)N[C@H](C(C(=O)OC)=C(C)NCc1ccccc1)c1cccc(F)c1	4.9%[8.59 µM]	?
O=C(Oc1ccccc1)[C@H]1O[C@H]1c1ccccc1	nt	34.4%[8.59 µM]
CN1C2CC(OC(=O)C(CO)c3ccccc3)CC1C(O)C2 (centres undefined)	9.0%	8.4%
COc1cc(=O)n2c(c1C(=O)NCc1ccco1)CCN(C(=O)c1c(F)ccc(F)c1F)CC2	1.7%	-4.0%
CCCCCCCCNCCS(=O)(=O)NCc1ccccc1OC	-7.8%	?
COc1ccc(CNc2nc(-c3ccccc3CN(C)C)nc3ccccc23)c(OC)c1	?	7.94µM*
COC1=C[C@H](C(=O)NCCOC(C)=O)[C@@]2(C)Cc3ccccc3[C@@H]2CC1=O	-14.9%[8.59 µM]	-10.3%[8.59 µM]
CCN(CC)CCOc1ccc2nc(N(C)C)sc2c1	11.9%	-3.5%
Oc1ccc2c3c1O[C@H]1c4[nH]c5c(c4C[C@@]4(O)[C@@H](C2)N(CC2CC2)CC[C@]314)C[C@@]1(O)[C@H]2Cc3ccc(O)c4c3[C@@]1(CCN2CC1CC1)[C@H]5O4	7.7%	-19.2%
COc1cc2c(cc1O)CCN[C@]21CS[C@@H]2c3c(OC(C)=O)c(C)c4c(c3[C@H](COC1=O)N1[C@@H]2[C@H]2c3c(cc(C)c(OC)c3O)C[C@@H]([C@@H]1O)N2C)OCO4	39.8µM*!	?
C=CCOC(=O)N[C@H](C(C(=O)OC)=C(C)NCc1ccccc1)c1ccc(Br)cc1	-2.8%[8.59 µM]	7.1%[8.59 µM]
CC(C)CNC(=O)c1cn(C2CCN(Cc3nc4ccccc4s3)CC2)nn1	-4.8%	2.82µM*
CCOc1ccccc1CN1CCCC(c2nc(C)ncc2-c2ccc(F)cc2)C1 (centres undefined)	-14.5%	10µM*
CCCCCCCCCCCCCCOc1ccc(C(=O)O)o1	0.562µM*	?
C=CCOC(=O)C(C(C)=O)[C@@H](NC(=O)OC)c1cccc(C(F)(F)F)c1 (some centres undefined)	1.0%[8.59 µM]	4.2%[8.59 µM]
SMILES	LASV entry inh	MARV entry inh
Cc1ccc(C(=O)Nc2ccc(S(=O)(=O)O)c3cc(S(=O)(=O)O)cc(S(=O)(=O)O)c23)cc1NC(=O)c1cccc(NC(=O)Nc2cccc(C(=O)Nc3cc(C(=O)Nc4ccc(S(=O)(=O)O)c5cc(S(=O)(=O)O)cc(S(=O)(=O)O)c45)ccc3C)c2)c1	-22.6%	3.15µM*!
C[C@H]1CC[C@H]2C(=O)O[C@H](COc3ccc(C(C)(C)C)cc3)CN2[C@H]1c1ccc(Br)cc1	nt	-11.8%[8.59 µM]
O=C(NCC1CCC2(CCN(Cc3cc4ccccc4o3)CC2)O1)c1ccccc1 (centres undefined)	1.9%	13.9%
CC(=O)C1=C(C)N(Cc2ccccc2)C(=O)NC1c1cccc(F)c1 (centres undefined)	-7.3%[8.59 µM]	-4.6%[8.59 µM]
Cc1ncsc1CCC(=O)N1CCCC(c2nc(-c3ccncc3)ncc2-c2ccccc2)C1 (centres undefined)	-20.5%	?
C=CCN(C)CCCCCCOc1ccc(C(=O)c2ccc(Br)cc2)c(F)c1	?	3.98µM*
CC[C@@H](C(=O)[C@@H](C)[C@@H](O)[C@H](C)CCc1ccc(C)c(O)c1C(=O)O)C1O[C@](CC)(C2CC[C@](O)(CC)[C@H](C)O2)C[C@@H]1C (some centres undefined)	7.08µM*	?
COc1ccc(CN2CCOc3ccc(CN4CCN(CCO)CC4)cc3C2)c2ccccc12	?	11.2µM*
Cn1cc(C2=C(c3cn(C4CCN(Cc5ccccn5)CC4)c4ccccc34)C(=O)NC2=O)c2ccccc21	?	7.08µM*
O=C(OCc1cn([C@@H]2CN(CC3CCCCC3)[C@@H](c3ccccc3)C[C@@H]2O)nn1)c1ccccc1	nt	-27.6%
c1ccc(CCc2nc(-c3ccccc3)oc2NC2CCCCC2)cc1	-13.4%[8.59 µM]	-13.2%[8.59 µM]
COc1ccc2c(c1)-c1nc(-n3ncc(C(=O)NC[C@@H]4CCCN5CCCC[C@H]45)c3C)ncc1CC2	35.5µM*	5.01µM*
C=C1CCC(O)C/C1=C/C=C1\CCC[C@@]2(C)C(C(C)/C=C/C(C)C(C)C)CC[C@@H]12 (some centres undefined)	-21.7%	-29.4%
N#Cc1cccc(Nc2ncc(-c3ccccc3)o2)c1	2.4%	18.5%
O=C(NN=C1C[C@@H](O)[C@H](O)[C@H]2[C@@H]3C(=O)N(Cc4ccc5c(c4)OCO5)C(=O)[C@@H]3CC[C@H]12)OCc1ccccc1	nt	-2.2%[8.59 µM]
COC(=O)c1ccccc1O	-6.3%	-10.5%
COc1ccc(C2/C=C\C(c3ccc(OC)cc3)N(Cc3ccc(F)cc3)C(=O)C(=O)N2Cc2ccc(F)cc2)cc1 (centres undefined)	-23.9%	10µM*
O=C1CCCC=C1C(O)COCc1ccccc1 (centres undefined)	-25.5%[8.59 µM]	3.2%[8.59 µM]
O=S(=O)(O)c1ccc2nc(-c3ccccc3)[nH]c2c1	?	-1.3%
CC(C)C[C@H]1COc2cc(F)ccc2S(=O)(=O)N1	?	-20.7%
COC(=O)C1=C(C)N(Cc2ccccc2)C(=NCCc2c[nH]c3ccccc23)NC1c1cccc(F)c1 (centres undefined)	nt	-16.8%[8.59 µM]
O=C(NCCN1Cc2ccccc2OC(c2ccsc2)C1)c1cncs1 (centres undefined)	-15.1%	-9.2%
COc1ccc(CC(N)C(=O)N[C@H]2[C@@H](O)[C@H](n3cnc4c(N(C)C)ncnc43)O[C@@H]2CO)cc1 (some centres undefined)	1.26µM*	6.31µM*
Cc1oc(-c2ccccc2NC(=O)c2ccccc2)nc1CNC(=O)c1cccc(-n2cccn2)c1	-10.6%	?
Cc1cnc(-n2ncc(C(=O)N[C@H]3CCCCNC3=O)c2C2CC2)nc1-c1cccs1	-7.4%	-4.4%

High-throughput results (PubChem BioAssay)
